# PubChem BioAssay AID624167 (Sanford-Burnham Center for Chemical Genomics, 2012)
# Test: Peg3 promoter luciferase inhibitors, potency, dose response, cell-based, HeLa, CREF/GAPDH counter-screen panel (AID 624167)
# Settings: CREF/GAPDH counter-screens; run 1, dose range 1, at 100 µM (top of the series)
row,SMILES,inhibition
1,CS(=O)(=O)Nc1cccc(NC(=O)C2Cc3c(-c4cccc(F)c4)ccnc3O2)c1 (stereo not drawn),74.9%
2,CC1=CC2C(C(O)CC3(C)C2CC(C)C32OCOC23COCO3)C2(C)C/C(=C\O)C(=O)C=C12 (stereo not drawn),99.5%
3,CCCC(=O)NC(c1ccc(C)cc1)c1ccc2cccnc2c1O (stereo not drawn),43.4%
4,CCCC(=O)NC(c1ccc(OC)cc1)c1ccc2cccnc2c1O (stereo not drawn),67.4%
5,COc1cc(CNCCCN2CCOCC2)cc(Br)c1OCc1ccc(Cl)cc1,99.6%
6,CCCCC(=O)NC(c1ccccc1OC)c1ccc2cccnc2c1O (stereo not drawn),37.8%
7,CS(=O)(=O)c1ccc(-c2cn3cc(C(=O)O)ccc3n2)cc1,67.7%
8,O=C(CCn1cnc(-c2ccccc2)c1-c1ccccc1)N/N=C/c1ccccc1O,67.6%
9,Oc1[nH]c2ccc(Br)cc2c1N=NC(=S)N1CCOCC1,75.3%
10,COc1ccc2c(c1)c(=Cc1ccc(N(C)C)cc1)c1cc(-c3ccccc3)[n+](C)n12,99.5%
11,O=C(O)c1ccc(N/N=C/c2ccc(OC(=O)c3cccc(Cl)c3)cc2)cc1,96.4%
12,CC(=O)NC(c1ccc(Cl)cc1Cl)c1ccc2cccnc2c1O (stereo not drawn),55.7%
13,O=C(N/N=C\c1c(O)ccc2ccccc12)c1ccc(Cn2cccn2)o1,34.1%
14,CCCCC(=O)NC(c1ccccc1)c1ccc2cccnc2c1O (stereo not drawn),47.5%
15,O=C(O)c1ccc(CN2C(=O)c3cccc4c([N+](=O)[O-])ccc(c34)C2=O)cc1,99.1%
16,O=C(N/N=C\c1c(O)ccc2ccccc12)c1cncc(Br)c1,65.3%
17,Cc1ccc(C(C[N+](=O)[O-])Sc2ccc(N)cc2)cc1 (stereo not drawn),98.3%

row,SMILES,inhibition
1,COc1cccc(/C=N/NC(=O)c2c(C)nc3ccc(Cl)cn23)c1O,-55.4%
2,O=[N+]([O-])c1ccc(S(=O)(=O)c2ccccc2)nc1,100%
3,O=C(Nc1ccccc1C(=O)Nc1nnc(C(F)(F)F)s1)c1ccccc1,60.8%
4,Cc1cc(Br)ccc1NC(=O)CNC(=O)Cn1ncc(Cl)c(Cl)c1=O,98.5%
5,C/C(=N\NC(=O)c1cc(C2CC2)nc2ccccc12)c1ccc(O)cc1O,22.7%
6,O=C(CNc1ccccc1)N/N=C/c1c(O)ccc2ccccc12,57%
7,CN1CCC2(CC1)N=C(c1ccc(F)cc1)C(=S)N2C(=O)c1ccc(C(C)(C)C)cc1,93.1%
8,O=C1C=CC(=O)N1c1ccc(-c2nc3ccccc3o2)cc1,100%
9,O=C(c1ccco1)N1CCN(C(c2ccccc2Cl)c2nnnn2Cc2cccs2)CC1 (stereo not drawn),69.4%
10,O=C(CNC(=O)C(c1ccccc1)c1ccccc1)N/N=C/c1ccc(O)cc1O,30.2%
11,CN(C)c1c([N+](=O)[O-])cc(N2C(=O)C=CC2=O)cc1[N+](=O)[O-],98.9%
12,CCC(C)Cn1c(O)cc2nn(-c3nc4ccccc4s3)c(=O)c-2c1C (stereo not drawn),99.6%
13,COc1ccc(C(NC(C)=O)c2ccc3cccnc3c2O)c(OC)c1 (stereo not drawn),-5.47%
14,CC(=O)c1cccc(-c2ccnc3c2CC(C(=O)Nc2cccc(NS(C)(=O)=O)c2)O3)c1 (stereo not drawn),51.4%
15,CN=c1sc2c(n1C)C(=O)c1ccccc1C2=O,89.9%
16,O=C(O)c1ccc(N/N=C/c2ccc3c(c2)OCO3)cc1,96.9%
